# Laboratory results as given in PubChem BioAssay (NCATS).
# Inconclusive results are not listed. Activity calls are given as the source filed them. The call rests on the fitted dose curve; in most records, active means well fitted curve in the direction sought with a large enough effect; inconclusive means small, poorly fitted or top-dose-only effect, or another doubt; inactive means no such curve, though single readings can be large; an effect the other way counts as inactive or inconclusive. Starred links: 1 amine or outer side, 2 acyl side, 3 side chain; linkers in the order of their positions; H or OH if unused. Positions of bridges follow the written chain, without caps; N, C: chain ends. Non-standard residues stand in square brackets, D forms with d. Residues, ends and D or L forms follow the SMILES beside them. Chains are numbered I, II in the order given. Actinocin(9to1) = Cc1c2oc3c(C)ccc(C(=O)[*:1])c3nc-2c(C(=O)[*:2])c(N)c1=O; NMeV = CN[CH](C(=O)O)C(C)C; Sar = CNCC(=O)O
# Assays:
# [1] = qHTS of pediatric cancer cell lines to identify multiple opportunities for drug repurposing: Primary screen for NB-EBc1 cells (AID 1347095)
# Method in brief: (§1)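 Phenotypic viability qHTS, 48 h compound exposure, CellTiter-Glo luminescence read-out; multi-concentration dosing so that potency and efficacy derive directly from the primary screen's curves.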
# [2] = qHTS of pediatric cancer cell lines to identify multiple opportunities for drug repurposing: Primary screen for U-2 OS cells (AID 1347096); further: nearly all actives have a fitted effect of over 50% in size
# Method in brief: (§2)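 Cells (500-1,000/well) rested 5 h, then received compounds for 48 h; metabolically active cells were measured by CellTiter-Glo luminescence. Final concentrations spanned up to 46 µM (MIPE, 11-point) or 0.59 nM-46 µM (NPC, 8-point) in primary screens, 11-point in follow-ups.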
# [3] = qHTS of pediatric cancer cell lines to identify multiple opportunities for drug repurposing: Primary screen for Saos-2 cells (AID 1347097); further: nearly all actives have a fitted effect of over 40% in size
# Method in brief: as §1
# [4] = qHTS of pediatric cancer cell lines to identify multiple opportunities for drug repurposing: Primary screen for NB1643 cells (AID 1347099); further: nearly all actives have a fitted effect of over 50% in size
# Method in brief: as §1
# [5] = qHTS of pediatric cancer cell lines to identify multiple opportunities for drug repurposing: Primary screen for LAN-5 cells (AID 1347100)
# Method in brief: as §2
# [6] = qHTS of pediatric cancer cell lines to identify multiple opportunities for drug repurposing: Primary screen for BT-12 cells (AID 1347101); further: nearly all actives have a fitted effect of over 25% in size
# Method in brief: as §2
# [7] = qHTS of pediatric cancer cell lines to identify multiple opportunities for drug repurposing: Primary screen for Rh18 cells (AID 1347102); further: nearly all actives have a fitted effect of over 65% in size
# Method in brief: as §2
# [8] = qHTS of pediatric cancer cell lines to identify multiple opportunities for drug repurposing: Primary screen for OHS-50 cells (AID 1347103); further: nearly all actives have a fitted effect of over 40% in size
# Method in brief: as §2
# [9] = qHTS of pediatric cancer cell lines to identify multiple opportunities for drug repurposing: Primary screen for RD cells (AID 1347104); further: nearly all actives have a fitted effect of over 55% in size
# Method in brief: as §1
# [10] = qHTS of pediatric cancer cell lines to identify multiple opportunities for drug repurposing: Primary screen for SK-N-SH cells (AID 1347098); further: nearly all actives have a fitted effect of over 65% in size
# Method in brief: as §2
# Potency means the concentration at half of the fitted maximal effect.
Compound,Potency [1],Potency [2],Potency [3],Potency [4],Potency [5],Potency [6],Potency [7],Potency [8],Potency [9],Potency [10]
COc1cc2c(Nc3ccc(Cl)c(Cl)c3F)ncnc2cc1OCC1C[C@@H]2CN(C)C[C@H]2C1,16.6 µM (active),18.7 µM (active),16.6 µM (active),14.8 µM (active),11.8 µM (active),24.3 µM (active),18.7 µM (active),4.85 µM (active),16.6 µM (active),–
COc1cc(CCc2cc(NC(=O)c3ccc(N4C[C@@H](C)N[C@@H](C)C4)cc3)n[nH]2)cc(OC)c1,14.8 µM (active),23.5 µM (active),5.9 µM (active),–,4.18 µM (active),27.3 µM (active),5.9 µM (active),5.44 µM (active),16.6 µM (active),6.07 µM (active)
CC(=O)N[C@H]1[C@@H]([C@H](O)[C@H](O)CO)OC(C(=O)O)=C[C@@H]1N=C(N)N,inactive,inactive,inactive,–,inactive,inactive,inactive,inactive,inactive,inactive
O=S(=O)(O)CCSSCCS(=O)(=O)O,inactive,inactive,inactive,23.5 µM (active),inactive,–,inactive,inactive,inactive,–
O=C(C=CC#Cc1cccc(NS(=O)(=O)c2ccccc2)c1)NO,0.833 µM (active),2.96 µM (active),2.35 µM (active),1.18 µM (active),1.18 µM (active),7.69 µM (active),1.66 µM (active),5.44 µM (active),5.26 µM (active),–
OCC(O)C(O)C(O)CO (stereo not drawn),inactive,inactive,inactive,inactive,inactive,inactive,inactive,inactive,inactive,–
CC1=C(C(=O)Nc2cc3cn[nH]c3cc2F)C(c2ccc(Cl)cc2F)N=C(c2ccnc(Cl)c2)N1 (stereo not drawn),10.5 µM (active),inactive,5.9 µM (active),–,9.35 µM (active),–,–,–,inactive,19.2 µM (active)
CC(=O)OCC(=O)[C@@]12N=C(C)O[C@H]1C[C@H]1[C@@H]3CCC4=CC(=O)C=C[C@]4(C)[C@@H]3[C@@H](O)C[C@@]12C,inactive,inactive,inactive,inactive,inactive,inactive,inactive,inactive,inactive,–
Nc1ccc(C(=O)Nc2cccc(-c3nc(N4CCOCC4)c4oc5ncccc5c4n3)c2)cn1,2.35 µM (active),18.7 µM (active),8.33 µM (active),2.35 µM (active),6.62 µM (active),–,14.8 µM (active),6.11 µM (active),10.5 µM (active),–
C[C@H]1COc2c(N3CCN(C)CC3)c(F)cc3c(=O)c(C(=O)O)cn1c23,inactive,inactive,inactive,–,inactive,inactive,inactive,inactive,inactive,inactive
Nc1ccn(C[C@@H](CO)OCP(=O)(O)O)c(=O)n1,inactive,inactive,inactive,inactive,inactive,inactive,inactive,inactive,inactive,–
CC(C)Oc1ccc(C(=O)N[C@H](CNC(=O)CN(C)C)Cc2ccc(-c3cn4cccc([C@H](C)O)c4n3)cc2)cc1Cl,0.372 µM (active),inactive,0.332 µM (active),–,1.05 µM (active),1.93 µM (active),–,2.43 µM (active),–,15.2 µM (active)
"Cc1c2oc3c(C)ccc(C(=O)NC4C(=O)NC(C(C)C)C(=O)N5CCCC5C(=O)N(C)CC(=O)N(C)C(C(C)C)C(=O)OC4C)c3nc-2c(C(=O)NC2C(=O)NC(C(C)C)C(=O)N3CCCC3C(=O)N(C)CC(=O)N(C)C(C(C)C)C(=O)OC2C)c(N)c1=O (stereo not drawn) (I: TVP[Sar][NMeV] / II: TVP[Sar][NMeV]; ester I:1-I:C, II:1-II:C; linker I:N-II:N via Actinocin(9to1); configuration not given here)",inactive,0.001 µM (active),0.001 µM (active),–,–,0.001 µM (active),1.87 µM (active),0.001 µM (active),0.001 µM (active),0.001 µM (active)
CC(C)(N)c1ccc(-c2nc3ccccc3nc2-c2ccccc2)cc1,18.7 µM (active),inactive,1.05 µM (active),23.5 µM (active),13.2 µM (active),24.3 µM (active),20.9 µM (active),7.69 µM (active),16.6 µM (active),–
